Screens from PubChem BioAssay.
Rce1 inh: yeast Ras-converting enzyme inhibition. Q03530. yeast membranes, quenched prenylated peptide cleavage fluorescence. calls only. 290,000 compounds, 0.27% hits. AID 2563;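 active = fall in fluorescence gain of 50% or more versus controls, with final raw signal at or below 3038400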
Granule exo inh: lytic granule exocytosis inhibition; TALL-104 LAMP-1 surface exposure, flow cytometry; cells stimulated with thapsigargin and PMA; inhibition, % at 10 µM; 360,000 compounds, 0.66% hits;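 active = inhibition above about 55%, limit read from the data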
ABHD5-PLIN5 inh: blocks binding of human ABHD5 to perilipin-5. inhibition, % at 4 µM. 360,000 compounds, 0.78% hits. Split G. princeps luciferase complementation, luminescence, 4 h. Q00G26+Q8WTS1;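 active = inhibition above the mean inhibition across every tested compound plus 3 SD, cut at about 22% in these data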
M18AAP inhibitor: blocks P. falciparum M18 aspartyl aminopeptidase; recombinant PfM18AAP, H-Glu-NHMec fluorogenic cleavage; inhibition, % at 7.35 µM; 290,000 compounds, 1.2% hits; AID 1822;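 active = inhibition above the campaign mean inhibition over all tested compounds plus 3 SD, cut at about 28% in these data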
Platelet DG rel: modulates dense granule release in human platelets | AID 1663 | inhibition, %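 (compounds screened at 7.5 µM in platelet-rich plasma)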 | human platelet-rich plasma, SFLLRN dense granule ATP release, luminescence | 300,000 compounds, 0.22% hits;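 active = mean replicate score, as percent of positive control, at or above 50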
ABHD5 PLIN5 conf: ABHD5-PLIN5 interaction inhibition, confirmed. inhibition, % at 4 µM. shares compounds with ABHD5-PLIN5 inh. AID 651612. 2,200 compounds, 67% hits. biochemical ABHD5-PLIN5 interaction, luminescence; in the data active = inhibition above about 23%
HNF4 split-luc: HNF4 split-luciferase signal hit, counter-screen | 2,200 compounds, 77% hits | AID 651674 | inhibition, % at 4 µM | HNF4 dimerization, luminescence, biochemical | shares compounds with ABHD5-PLIN5 inh;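 active = mean inhibition across replicate wells exceeding the computed hit threshold, cut at about 13% in these data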;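 also: light from luciferase halves that rejoin when HNF4 fusion proteins dimerize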
Target sequence (P41235 whole entry, looked up, the tested form may be a part): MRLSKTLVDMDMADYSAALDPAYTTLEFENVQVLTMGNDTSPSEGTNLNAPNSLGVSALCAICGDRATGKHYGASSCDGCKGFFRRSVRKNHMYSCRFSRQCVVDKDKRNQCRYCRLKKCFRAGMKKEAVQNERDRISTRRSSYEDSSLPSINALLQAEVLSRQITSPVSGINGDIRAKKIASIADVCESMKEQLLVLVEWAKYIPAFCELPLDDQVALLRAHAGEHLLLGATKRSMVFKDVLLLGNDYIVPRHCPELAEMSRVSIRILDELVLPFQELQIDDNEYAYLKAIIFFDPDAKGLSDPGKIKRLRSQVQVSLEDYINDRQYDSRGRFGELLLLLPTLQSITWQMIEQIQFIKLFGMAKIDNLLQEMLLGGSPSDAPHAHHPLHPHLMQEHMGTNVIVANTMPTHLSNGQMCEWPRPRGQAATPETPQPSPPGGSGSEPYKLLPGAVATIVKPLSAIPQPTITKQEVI
Of the large screens only hits and unclear results are named; the others gave an inactive call (follow-up assays come after a bar, where shown). A selection: hits, their analogues and other compounds. The true share with any hit is near 2.6%.

Cc1oc2c(c1C(=O)c1ccc(Cl)cc1)C(=O)C(=O)c1ccccc1-2	Granule exo inh 104.0, ABHD5-PLIN5 inh 54.7 | ABHD5 PLIN5 conf 80.5 | HNF4 split-luc 34.7
CCOC(=O)C1CCN(Cc2c(O)ccc3ccccc23)CC1	none
O=S(=O)(/N=C(\Sc1ccccc1)c1ccccc1)c1ccc(Cl)cc1	none
CN(C)c1ccc(Cc2cc3c(O)ccc(O)c3cc(Cc3ccc(N(C)C)cc3)c2=O)cc1	Granule exo inh 103.6, ABHD5-PLIN5 inh 87.3 (no result: Rce1 inh, M18AAP inhibitor, Platelet DG rel) | ABHD5 PLIN5 conf 94.9 | HNF4 split-luc 47.2
COC(=O)CN(c1cc(Cl)ccc1OC)S(=O)(=O)c1ccc(C)cc1	none
COc1ccc(N2CCN(C(=O)CSc3nc4[nH]ncc4c(=O)n3-c3cccc4ccccc34)CC2)cc1	none
O=C1N2CCCc3cccc(c32)C12Nc1ccccc1S2 (stereo not given)	ABHD5-PLIN5 inh 61.1 | ABHD5 PLIN5 conf inactive | HNF4 split-luc inactive
CCCCCCC=C1CCC(CN2CCCC2)C1=O (stereo not given)	ABHD5-PLIN5 inh 24.8 (no result: Rce1 inh, M18AAP inhibitor, Platelet DG rel) | ABHD5 PLIN5 conf 83.8 | HNF4 split-luc 28.2
CN(C)CCC1(C2=CCCC2)CC/C(=C/c2ccc(Cl)cc2)C1=O (stereo not given)	ABHD5-PLIN5 inh 32.0 (no result: Rce1 inh, M18AAP inhibitor, Platelet DG rel) | ABHD5 PLIN5 conf 39.2 | HNF4 split-luc 21.2
Cc1ccc(-c2c[n+](CC(=O)Nc3nc(-c4ccc(F)cc4)cs3)c3n2CCC3)cc1	ABHD5-PLIN5 inh 25.0 | ABHD5 PLIN5 conf inactive | HNF4 split-luc inactive
O=C(/C=C\c1ccccc1OC(=O)c1ccccc1F)c1cc2ccccc2o1	ABHD5-PLIN5 inh 69.9 | ABHD5 PLIN5 conf 100.3 | HNF4 split-luc 97.6
Cc1ccc(S(=O)(=O)N2CN(CC3CCCO3)c3nc4ccccc4nc32)c(C)c1 (stereo not given)	none
O=C1/C(=C/C=C/c2ccccc2)Oc2c1ccc(O)c2CN1CCN(CCO)CC1	ABHD5-PLIN5 inh 30.7 | ABHD5 PLIN5 conf inactive | HNF4 split-luc 17.8
O=C1C(Cl)=C(NCCc2ccccc2)C(=O)c2ccccc21	ABHD5-PLIN5 inh 27.0 (no result: Rce1 inh, M18AAP inhibitor, Platelet DG rel) | ABHD5 PLIN5 conf 87.8 | HNF4 split-luc 104.2
CCc1nc2c(OCC(=O)C(C)(C)C)cccn2c1N(C=O)Cc1ccccc1	none (no result: Rce1 inh, M18AAP inhibitor, Platelet DG rel)
CC(=O)Cc1nsc(NC(=O)c2ccc(COc3cccc(C)c3)o2)n1	none
CC(=O)N1c2ccc(S(=O)(=O)N3CCC(C(=O)N4CCCCC4)CC3)cc2CC1C (stereo not given)	none
Oc1ccc(Cl)cc1N=Nc1ccccc1	none
CN1\C(=C/C=C/C=C/C=[N+](C)C)C(C)(C)c2ccccc21	ABHD5-PLIN5 inh 24.2 | ABHD5 PLIN5 conf 48.7 | HNF4 split-luc 38.3
O=C(C=Cc1ccccn1)c1ccccc1	ABHD5-PLIN5 inh 79.0 (no result: Rce1 inh, M18AAP inhibitor, Platelet DG rel) | ABHD5 PLIN5 conf 92.8 | HNF4 split-luc 103.0
O=C(C=Cc1ccccn1)c1ccccc1O	ABHD5-PLIN5 inh 66.7 (no result: Rce1 inh, M18AAP inhibitor, Platelet DG rel) | ABHD5 PLIN5 conf 98.6 | HNF4 split-luc 88.8
Nc1cc(=O)[nH]c(SCC(=O)Nc2ncc(C(F)(F)F)cc2Cl)n1	none
Cc1ccc(/C=N/N2CCN(C3c4ccccc4-c4ccccc43)CC2)o1	ABHD5-PLIN5 inh 25.6 | ABHD5 PLIN5 conf inactive | HNF4 split-luc 13.2
O=C(NNc1nc2c(F)cc(F)cc2s1)C1COc2ccccc2O1 (stereo not given)	none
Clc1cccc2c1Sc1ccccc1CC2N1CCNCC1 (stereo not given)	Granule exo inh inconclusive, ABHD5-PLIN5 inh 30.6 | ABHD5 PLIN5 conf inactive | HNF4 split-luc inactive
COc1cccc(/C=N/Nc2ncnc3c2[nH]c2ccc(C)cc23)c1OC	none
CCOC(=O)N1CCc2c(sc(NC(=O)CN3CCN(C)CC3)c2C(=O)Nc2ccccc2)C1	none
COC(=O)N/N=C/c1ccc(-c2ccc(C)c(Cl)c2)o1	none
COc1ccc(N/N=C(\C#N)C(=N)SCc2ccccc2)cc1	ABHD5-PLIN5 inh 39.2 | ABHD5 PLIN5 conf 38.5 | HNF4 split-luc 36.6
COc1ccc(OC)c2c1C(=O)C(Cl)=C(Cl)C2=O	Granule exo inh 93.4, ABHD5-PLIN5 inh 92.8, Platelet DG rel 65.9 | ABHD5 PLIN5 conf 103.5 | HNF4 split-luc 110.8
O=C(CNC(=O)c1ccco1)NCC(=O)OCc1ccc(Cl)cc1Cl	none
Oc1c(CN2CCOCC2)cc(-c2ccccc2)cc1CN1CCOCC1	none
C=CCn1c(COc2cc(C)ccc2C(C)C)nnc1SCC(=O)c1c(N)n(C)c(=O)n(C)c1=O	none
COc1ccc(CC2=CC(=O)c3ccccc3C2=O)cc1	ABHD5-PLIN5 inh 84.9 | ABHD5 PLIN5 conf 100.3 | HNF4 split-luc 107.7
Cc1cccc(N2C(=O)/C(=C/c3cccnc3)SC2=S)c1	none (no result: Rce1 inh)
O=C(C=Cc1ccccc1Cl)c1ccccc1	ABHD5-PLIN5 inh 36.7 (no result: Rce1 inh, M18AAP inhibitor, Platelet DG rel) | ABHD5 PLIN5 conf 88.2 | HNF4 split-luc 70.9
Cn1nc(-c2ccc(NCCO)c([N+](=O)[O-])c2)c2ccccc2c1=O	none
Oc1c(CN2CCOCC2)cc(CN2CCOCC2)c(O)c1CN1CCOCC1	ABHD5-PLIN5 inh 55.0 (no result: Rce1 inh, M18AAP inhibitor, Platelet DG rel) | ABHD5 PLIN5 conf 78.7 | HNF4 split-luc 108.0
O=C(O)c1ccccc1C(=O)N1N=C2/C(=C/c3cccc([N+](=O)[O-])c3)CCCC2C1c1cccc([N+](=O)[O-])c1 (stereo not given)	none
COc1ccc(-n2c(N)c(C(=O)NCc3ccco3)c3nc4ccccc4nc32)cc1	ABHD5-PLIN5 inh 33.4 | ABHD5 PLIN5 conf 31.5 | HNF4 split-luc 32.4
COc1cc(/C=C/c2cc(C(F)(F)F)[nH]c(=O)n2)cc(OC)c1OC	ABHD5-PLIN5 inh 31.1 (no result: Rce1 inh, Platelet DG rel) | ABHD5 PLIN5 conf 46.6 | HNF4 split-luc 43.0
CC(=O)/C=C1/C(=O)Nc2ccccc21	ABHD5-PLIN5 inh 44.1 | ABHD5 PLIN5 conf 71.3 | HNF4 split-luc 80.7
COc1ccc(C(C[N+](=O)[O-])c2c(C)cc3ccccn23)c(OC)c1 (stereo not given)	ABHD5-PLIN5 inh 29.5 | ABHD5 PLIN5 conf 44.9 | HNF4 split-luc 28.9
C=CCOc1cccc(C(=O)/C=C2/C(=O)Nc3ccccc32)c1	ABHD5-PLIN5 inh 65.1 | ABHD5 PLIN5 conf 80.1 | HNF4 split-luc 90.0
N#CCc1c(C#N)c(N)nc(N2CCN(Cc3ccc4c(c3)OCO4)CC2)c1C#N	ABHD5-PLIN5 inh 26.0 | ABHD5 PLIN5 conf inactive | HNF4 split-luc inactive
CC(NC(=O)/C=C/c1ccco1)c1nc2ccccc2n1Cc1cccc(Cl)c1 (stereo not given)	ABHD5-PLIN5 inh 25.7 | ABHD5 PLIN5 conf 36.9 | HNF4 split-luc 58.3
Cc1nn2c(=S)[nH]nc2[nH]c1=O	none
COc1ccccc1-c1cc(C(F)(F)F)nc(S(C)(=O)=O)n1	ABHD5-PLIN5 inh 43.6 | ABHD5 PLIN5 conf 67.1 | HNF4 split-luc 86.5
CCOC(=O)C(=Cc1ccc(-n2cncn2)cc1)C(=O)OCC	ABHD5-PLIN5 inh 43.1 | ABHD5 PLIN5 conf 81.4 | HNF4 split-luc 94.0
